Measured values as given in PubChem BioAssay AID1159580 (chemical genetic matrix, 2015).
Out of some 5,500 compounds screened, about 2,000 (36%) were called active. Another 18% or so got no clear call; they are omitted. Cut-off read from the data, not from the text of the source: active = normalized growth mostly below about 0.91 (no sharp cut-off); inconclusive = no clear call, values can overlap the other calls; inactive = mostly above about 0.92. This is one part of the list.

Assay: chemical genetic growth profiling, strain panel (AID 1159580);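 note: tested at 20 µM; growth read once vehicle control cultures reached saturation at 30 °C; 1 = growth at the plate median or of vehicle wells; lower values mean less growth of the strain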
Settings: S. cerevisiae deletion strains, growth OD

Measured: normalized growth

COC1C=CC23c4cc5c(cc4CN(CC2O)[C@@H]3C1)OCO5 (stereo partly specified)
inactive: locus YAL021C, strain ccr4, active compounds read low 0.974 | locus YAL026C, strain drs2, active compounds read low 0.956 | locus YAL030W, strain snc1, active compounds read low 0.989 | locus YBL061C, strain skt5, active compounds read low 0.967 | locus YBR009C, strain hhf1, active compounds read low 0.969 | locus YBR021W, strain FUR4, active compounds read low 1.01 | locus YBR023C, strain chs3, active compounds read low 0.966 | locus YBR171W, strain sec66, active compounds read low 0.962 | locus YBR229C, strain ROT2, active compounds read low 1.01 | locus YBR231C, strain swc5, active compounds read low 0.963 | locus YBR279W, strain paf1, active compounds read low 0.971 | locus YCL011C, strain gbp2, active compounds read low 0.956 | locus YCL016C, strain dcc1, active compounds read low 0.992 | locus YCL029C, strain bik1, active compounds read low 1 | locus YCL069W, strain vba3, active compounds read low 0.948 | locus YCR088W, strain abp1, active compounds read low 0.971 | locus YDL005C, strain med2, active compounds read low 0.944 | locus YDL035C, strain GPR1, active compounds read low 1.01 | locus YDL040C, strain nat1, active compounds read low 0.975 | locus YDL074C, strain BRE1, active compounds read low 1.05 | locus YDL101C, strain DUN1, active compounds read low 1.04 | locus YDL134C, strain PPH21, active compounds read low 1.03 | locus YDL185W, strain tfp1, active compounds read low 1 | locus YDL192W, strain arf1, active compounds read low 0.982 | locus YDR001C, strain nth1, active compounds read low 0.979 | locus YDR069C, strain doa4, active compounds read low 0.944 | locus YDR101C, strain arx1, active compounds read low 0.962 | locus YDR137W, strain rgp1, active compounds read low 0.933 | locus YDR159W, strain sac3, active compounds read low 0.964 | locus YDR162C, strain NBP2, active compounds read low 1.03 | locus YDR195W, strain ref2 0.962 | locus YDR297W, strain sur2, active compounds read low 0.977 | locus YDR318W, strain mcm21, active compounds read low 0.995 | locus YDR334W, strain swr1, active compounds read low 0.966 | locus YDR335W, strain msn5, active compounds read low 0.959 | locus YDR388W, active compounds read low 1 | locus YDR392W, strain spt3, active compounds read low 1.06 | locus YDR502C, strain sam2, active compounds read low 1.01 | locus YEL003W, strain gim4, active compounds read low 0.972 | locus YEL037C, strain rad23, active compounds read low 0.973 | locus YEL061C, strain CIN8 (second series), active compounds read low 0.945 | locus YER015W, strain faa2, active compounds read low 0.986 | locus YER016W, strain bim1, active compounds read low 0.971 | locus YER110C, active compounds read low 1 | locus YER111C, strain swi4, active compounds read low 0.961 | locus YER155C, strain BEM2 (second series), active compounds read low 0.978 | locus YER155C, strain BEM2, active compounds read low 0.997 | locus YER167W, strain BCK2, active compounds read low 0.992 | locus YFR010W, strain ubp6, active compounds read low 0.939 | locus YGL078C, strain dbp3, active compounds read low 1.03 | locus YGL086W, strain mad1, active compounds read low 0.999 | locus YGL167C, strain pmr1, active compounds read low 0.971 | locus YGL173C, strain kem1, active compounds read low 0.968 | locus YGL227W, strain vid30, active compounds read low 0.979 | locus YGL240W, strain doc1, active compounds read low 0.999 | locus YGL248W, strain PDE1, active compounds read low 1.04 | locus YGL253W, strain hxk2, active compounds read low 0.951 | locus YGR135W, strain pre9, active compounds read low 1.05 | locus YGR229C, strain SMI1, active compounds read low 1.06 | locus YGR252W, strain gcn5, active compounds read low 1.09 | locus YHR013C, strain ard1, active compounds read low 0.95 | locus YHR027C, strain rpn1, active compounds read low 0.977 | locus YHR079C, strain IRE1 (second series), active compounds read low 1.01 | locus YHR094C, strain hxt1, active compounds read low 0.992 | locus YHR129C, strain ARP1, active compounds read low 1.02 | locus YHR142W, strain chs7, active compounds read low 0.956 | locus YHR200W, strain rpn10, active compounds read low 1.01 | locus YIL066C, strain RNR3, active compounds read low 1.02 | locus YIL073C, strain SPO22, active compounds read low 0.964 | locus YIL125W, strain kgd1, active compounds read low 0.981 | locus YIR030C, strain dcg1, active compounds read low 1 | locus YJL092W, strain hpr5, active compounds read low 0.948 | locus YJL095W, strain BCK1 (second series), active compounds read low 0.965 | locus YJL095W, strain BCK1, active compounds read low 1.08 | locus YJL115W, strain asf1, active compounds read low 0.988 | locus YJL129C, strain trk1, active compounds read low 0.976 | locus YJL134W, strain LCB3, active compounds read low 1 | locus YJL154C, strain vps35, active compounds read low 0.968 | locus YJL164C, strain tpk1, active compounds read low 0.973 | locus YJL166W, strain qcr8, active compounds read low 0.965 | locus YJL168C, strain set2, active compounds read low 1.01 | locus YJL187C, strain SWE1 (second series), active compounds read low 1.04 | locus YJL187C, strain SWE1, active compounds read low 0.957 | locus YKL009W, strain mrt4, active compounds read low 1.02 | locus YKL068W, active compounds read low 1 | locus YKL085W, strain MDH1 (second series), active compounds read low 1.01 | locus YKL085W, strain MDH1, active compounds read low 1.01 | locus YKL160W, strain elf1, active compounds read low 0.995 | locus YKR001C, strain vps1, active compounds read low 0.978 | locus YKR026C, strain gcn3, active compounds read low 0.983 | locus YKR091W, strain srl3, active compounds read low 0.98 | locus YLL001W, strain dnm1, active compounds read low 0.973 | locus YLL026W, active compounds read low 1 | locus YLL041C, strain sdh2, active compounds read low 0.969 | locus YLR027C, strain aat2, active compounds read low 0.991 | locus YLR039C, strain RIC1, active compounds read low 1.06 | locus YLR058C, strain SHM2, active compounds read low 1.02 | locus YLR102C, strain apc9, active compounds read low 0.995 | locus YLR221C, strain rsa3, active compounds read low 0.956 | locus YLR258W, strain gsy2, active compounds read low 0.97 | locus YLR262C, strain YPT6 (second series), active compounds read low 0.917 | locus YLR262C, strain YPT6, active compounds read low 1.07 | locus YLR268W, strain sec22, active compounds read low 0.974 | locus YLR320W, strain mms22, active compounds read low 0.975 | locus YLR342W, strain FKS1, active compounds read low 0.99 | locus YLR357W, strain rsc2, active compounds read low 0.967 | locus YLR370C, strain arc18, active compounds read low 0.949 | locus YLR371W, strain rom2, active compounds read low 0.976 | locus YLR384C, strain iki3, active compounds read low 0.966 | locus YLR418C, strain cdc73, active compounds read low 1.04 | locus YML016C, strain PPZ1, active compounds read low 1.01 | locus YML032C, strain rad52, active compounds read low 0.98 | locus YML120C, strain ndi1, active compounds read low 1 | locus YML124C, strain tub3, active compounds read low 0.991 | locus YMR058W, strain fet3, active compounds read low 0.983 | locus YMR078C, strain ctf18, active compounds read low 1.01 | locus YMR125W, strain sto1, active compounds read low 0.922 | locus YMR129W, active compounds read low 0.991 | locus YMR205C, strain PFK2, active compounds read low 0.998 | locus YMR223W, strain ubp8, active compounds read low 0.998 | locus YMR231W, strain pep5, active compounds read low 0.974 | locus YMR263W, strain SAP30, active compounds read low 1.03 | locus YMR307W, strain GAS1, active compounds read low 1.06 | locus YNL067W, strain RPL9B, active compounds read low 1.04 | locus YNL071W, strain lat1, active compounds read low 0.97 | locus YNL153C, strain GIM3, active compounds read low 1.04 | locus YNL209W, strain ssb2, active compounds read low 0.981 | locus YNL233W, strain BNI4, active compounds read low 1.04 | locus YNL248C, strain rpa49, active compounds read low 0.949 | locus YNL250W, strain rad50, active compounds read low 1.03 | locus YNL271C, strain bni1, active compounds read low 0.988 | locus YNL298W, strain CLA4, active compounds read low 0.994 | locus YNL307C, strain MCK1, active compounds read low 1.01 | locus YNL322C, strain KRE1 (second series), active compounds read low 0.935 | locus YNR049C, strain mso1, active compounds read low 0.975 | locus YNR052C, strain pop2, active compounds read low 0.997 | locus YOL012C, strain htz1 0.915 | locus YOL147C, strain pex11, active compounds read low 1 | locus YOR001W, strain rrp6, active compounds read low 0.978 | locus YOR061W, strain CKA2, active compounds read low 0.996 | locus YOR069W, strain VPS5, active compounds read low 1.01 | locus YOR070C, strain gyp1, active compounds read low 0.999 | locus YOR080W, strain dia2, active compounds read low 0.976 | locus YOR106W, strain vam3, active compounds read low 0.992 | locus YOR136W, strain idh2, active compounds read low 1 | locus YOR144C, strain elg1, active compounds read low 0.995 | locus YOR184W, strain ser1, active compounds read low 0.967 | locus YOR265W, strain rbl2, active compounds read low 0.99 | locus YOR270C, strain vph1, active compounds read low 0.847 | locus YOR290C, strain snf2, active compounds read low 0.976 | locus YOR316C, strain cot1, active compounds read low 1 | locus YPL051W, strain arl3, active compounds read low 0.99 | locus YPL055C, strain LGE1, active compounds read low 1.03 | locus YPL078C, strain atp4, active compounds read low 0.986 | locus YPL106C, strain sse1, active compounds read low 0.982 | locus YPL240C, strain hsp82, active compounds read low 0.965 | locus YPR119W, strain clb2, active compounds read low 0.994 | locus YPR141C, strain kar3, active compounds read low 0.993 | locus YPR163C, strain tif3, active compounds read low 1 | locus YPR167C, strain met16, active compounds read low 1 | strain wtn01, active compounds read low 1
